From PubChem
Only some compounds are listed: those with a hit (about 1.4% of all), similar ones and a draw of the others.
MCL1 BIM primary: MCL1-BIM-BH3 interaction inhibition (human). Q07820. GST-MCL1 / FITC-Bim-BH3 fluorescence polarization. inhibition, % at 10.9 µM. hit rate 0.68% among 320,000;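 active = inhibition above the mean inhibition of all tested compounds plus 3 SD, set per campaign, cut at about 40% in these data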;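 note: higher means more loss of mP so more displacement of Bim peptide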
MEX-5 binding: C. elegans MEX-5 TCR-2 RNA binding activity. Q9XUB2. MEX-5/FITC-TCR2 RNA binding, fluorescence polarization; stronger effect = lower value. activity score (negative = inhibition of binding), % at 10 µM. hit rate 0.38% among 300,000;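 active = inhibition past about -25% in most replicates, and total fluorescence under double the plate's negative control median, limit read from the data; inconclusive = replicates evenly split on the limit, or fluorescence at least double controls; inactive = too little inhibition in most replicates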
Target sequence (Q9XUB2 whole entry, looked up): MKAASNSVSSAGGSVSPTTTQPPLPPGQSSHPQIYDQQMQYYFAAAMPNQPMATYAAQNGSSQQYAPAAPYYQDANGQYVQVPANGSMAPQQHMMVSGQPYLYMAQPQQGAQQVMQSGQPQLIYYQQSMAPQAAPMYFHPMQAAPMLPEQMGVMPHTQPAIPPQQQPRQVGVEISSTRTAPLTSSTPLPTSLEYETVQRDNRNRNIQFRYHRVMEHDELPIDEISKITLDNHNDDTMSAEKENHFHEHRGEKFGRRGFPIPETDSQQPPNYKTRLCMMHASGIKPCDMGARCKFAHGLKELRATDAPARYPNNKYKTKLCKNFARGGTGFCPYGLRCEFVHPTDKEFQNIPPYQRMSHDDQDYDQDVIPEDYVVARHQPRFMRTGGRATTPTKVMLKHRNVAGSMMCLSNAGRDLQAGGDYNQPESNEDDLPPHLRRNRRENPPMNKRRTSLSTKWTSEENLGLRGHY
GLD-1 TGE inh: GLD-1-TGE RNA interaction inhibition (C. elegans); Q17339; AID 2280; purified GLD-1 + fluorescein TGE RNA, fluorescence polarization; inhibition, % at 5.96 µM; hit rate 0.44% among 320,000;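 active = percent inhibition above a per-plate cutoff, the plate mean of test compounds plus 3 SD, cut at about 30% in these data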
E coli Lon inh: E. coli protease La inhibition; P0A9M0; inhibition, % at 7.94 µM; AID 602123; purified E. coli Lon protease, fluorescence polarization; hit rate 0.42% among 360,000; in the data active = inhibition above about 13%, passing the limit was not always enough
BCLXL inh: inhibitors of human Bcl-xL; inhibition, % at 10.9 µM; GST-Bcl-xL / FITC-Bim BH3 peptide fluorescence polarization; hit rate 0.7% among 320,000; Q07817;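 active = inhibition above the mean of all tested compounds plus 3 SD, cutoff set per campaign, cut at about 30% in these data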;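 note: inhibitors lower millipolarization by displacing the labeled peptide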
Numbers stand for hits; i = inactive; ? = inconclusive; nt = no result shown.

SMILES	MCL1 BIM primary	MEX-5 binding	GLD-1 TGE inh	E coli Lon inh	BCLXL inh
CC(=O)C1=NOC2C(=O)N(c3ccc(Cl)cc3)C(=O)C12 (configuration not stated)	i	i	i	i	i
NS(=O)(=O)c1c(Sc2ccccc2C(=O)O)ccc2ccccc12	45.8	i	i	i	34.8
Cc1nc2c3ccccc3nc(NNC(=O)CCC(=O)N3CCCC(C)C3)n2n1 (configuration not stated)	i	-27.0	i	i	i
COc1cccc(NC(=S)NCc2ccc3c(c2)cc(C)n3C)c1	nt	i	nt	i	nt
CN(C(=O)CSc1nc2c(cnn2-c2ccccc2)c(=O)[nH]1)C1CCS(=O)(=O)C1 (configuration not stated)	i	i	i	nt	i
O=C(/C=C(\O)c1ccccc1)C(=O)NNC(=O)c1ccccc1[N+](=O)[O-]	i	-48	i	i	i
CC(=O)[C@H]1[C@H](c2cccc(Cl)c2)C(C#N)(C#N)[C@@H]2c3ccccc3C=CN21	i	i	34	nt	31
c1ccc2c(c1)nc(NCC1CCCO1)c1nnnn12 (configuration not stated)	i	i	i	i	40
COc1ccccc1CN=c1c([N+](=O)[O-])nn(-c2ccc3c(c2)OCCO3)n1O	i	i	i	i	i
Cc1ccc(S(=O)(=O)NCc2ccc3[nH]c(C)cc3c2)cc1	i	i	i	i	i
C/C=C1\NC(=O)[C@H](C)NC(=O)[C@@H](NC(=O)[C@H](Cc2ccc(O)cc2)NC(=O)[C@@H](NC(=O)/C(C)=C/C)C(C)C)[C@@H](C)OC(=O)[C@H](CC(C)C)NC(=O)[C@@H](CCC(=O)O)NC1=O	nt	nt	nt	i	nt
O=C(O)CCC1c2cc3c4cc2OC2Oc5cc6c(cc51)C(CCC(=O)O)c1cc5c7cc1OC(O6)c1cc6cc(c1)Oc1cc(cc(C(=O)O)c1)Oc1cc8cc(c1)C(Oc1cc(c(cc1C5CCC(=O)O)C3CCC(=O)O)OC(O4)c1cc(cc(c1)Oc1cc(cc(C(=O)O)c1)O8)Oc1cc(cc(C(=O)O)c1)Oc1cc(cc2c1)Oc1cc(cc(C(=O)O)c1)O6)O7 (configuration not stated)	42.2	-99.7	96.6	nt	i
CCc1ccc(NC(=O)C2CCN(S(=O)(=O)c3cnc[nH]3)CC2)cc1	i	i	i	i	i
CCOc1ccc(S(=O)(=O)Nc2cc(SCC(=O)O)c(O)c3ccccc23)cc1	nt	-51	nt	i	nt
COc1ccc(-c2csc(C(C)(O)c3ccncc3)n2)cc1OC (configuration not stated)	nt	nt	nt	i	nt
N#C[C@@H]1[C@@H]2C(=O)N(c3ccc4c(c3)OCCO4)C(=O)[C@@H]2C2c3ccccc3C=CN21 (some centres not stated)	i	i	31	nt	34
O=C(Nc1ccc(Cl)cc1)Nc1cccc2nsnc12	i	i	i	i	48
O=C(c1ccccc1NS(=O)(=O)c1ccccc1)N1CCCCCC1	i	i	i	i	i
O=C(CCN1C(=O)/C(=C/c2ccco2)SC1=S)Nc1ccc(O)cc1C(=O)O	nt	i	nt	i	nt
Cc1nc2c3ccccc3nc(NNC(=O)CCC(=O)NC(C)C)n2n1	i	-41.5	i	i	i
O=c1c2cc3c(cc2[nH]c(=S)n1Cc1ccco1)OCO3	i	i	i	i	i
CCOC(=O)[C@H]1[C@H]2COc3ccc(Br)cc3[C@H]2N2C(=O)CNC(=O)[C@@]12C	i	nt	i	i	i
CC1OC(Oc2c(-c3cc(O)c(O)c(O)c3)oc3cc(O)cc(O)c3c2=O)C(O)C(O)C1O (configuration not stated)	nt	-48.0	nt	i	nt
COC(=O)CCCC1=CC2=CC(=O)C(C)(OC(=O)c3cnc4ccccc4n3)C(=O)C2=CO1 (configuration not stated)	114	-67	94	nt	95
CC(=O)[C@H]1[C@@H]2C(=O)N(c3cccc(Cl)c3)C(=O)[C@@H]2[C@H]2c3ccccc3C=CN21	51	i	34	i	61
SMILES	MCL1 BIM primary	MEX-5 binding	GLD-1 TGE inh	E coli Lon inh	BCLXL inh
CCN1CCN(CC(O)COC(c2ccccc2)c2ccccc2C)CC1 (configuration not stated)	i	i	i	i	i
Cc1ccc(C)c(S(=O)(=O)Nc2cc(SCC(=O)O)c(O)c3ccccc23)c1	i	nt	i	34	i
O=[N+]([O-])c1ccccc1OCCN1CCOCC1	i	i	i	i	i
CCOC(=O)c1c(C)[nH]c(O)c1C=Nc1ccc(C(F)(F)F)cc1	i	i	37	i	i
CC(=O)[C@@H]1[C@@H]2C(=O)N(c3ccc(F)c(Cl)c3)C(=O)[C@@H]2C2c3ccccc3C=CN21 (some centres not stated)	i	i	i	nt	36
O=C(NNC(=O)c1cnccn1)c1cccc([N+](=O)[O-])c1	i	-61	i	i	i
COc1cccc(OCc2cc(C(=O)N3CCN(C)C(c4ccccc4)C3)no2)c1 (configuration not stated)	i	i	i	i	i
O=C1CCNc2c(Cl)cc(Cl)cc21	i	i	i	i	32
CCOc1ccc(CNC2CCCc3ccccc32)cc1 (configuration not stated)	i	i	i	i	i
O=C(NNC(=O)c1ccccc1[N+](=O)[O-])c1cnccn1	i	-65	i	i	i
C[C@H](N)C(=O)N1CCC(C(=O)N[C@@H](Cc2ccccc2)C(=O)Nc2ccc(F)cc2)CC1	i	i	i	i	i
N#CCN1CCC(c2cc(-c3ccco3)n[nH]2)CC1	i	i	i	nt	37.5
CSc1nc(SCC(=O)NCC2CCCO2)c2c3c(sc2n1)CN(C)CC3 (configuration not stated)	i	i	i	nt	i
O=C1CS/C(=N\N=C\c2ccco2)N1c1ccccc1	i	i	i	i	i
CCOC(=O)c1ccc(S(=O)(=O)N2CCN(C(=O)c3cccc(S(=O)(=O)N4CC(C)OC(C)C4)c3)CC2)cc1 (configuration not stated)	nt	nt	nt	i	nt
CC(C)COc1cccc(C(=O)Nc2ccc(S(=O)(=O)N3CCOCC3)cc2)c1	i	i	i	i	i
CCc1ccc(S(=O)(=O)Nc2cc(SCC(=O)O)c(O)c3ccccc23)cc1	i	-52	i	i	i
CCOc1cc(/C=N/n2c(COc3ccccc3)n[nH]c2=S)ccc1O	i	i	i	i	i
CC1(C)OC2CC3C4CC(F)C5=CC(=O)C=CC5(C)C4(F)C(O)CC3(C)C2(C(=O)CO)O1 (configuration not stated)	52.9	i	i	i	56.9
CCOc1ccc(N2CC(C(=O)N3CCc4ccccc43)CC2=O)cc1 (configuration not stated)	i	i	i	i	i
COc1cc(/C=C2/NC(=O)N(Cc3ccccc3F)C2=O)cc(OC)c1O	i	i	66.3	i	i
COC(=O)c1ccc(/C=N\N2CCN(Cc3ccc(C)cc3)CC2)cc1	i	i	i	142.4	i
CCOC(=O)N1CCN(C(=O)C2CCN(C(=O)c3ccc(C(C)(C)C)cc3)CC2)CC1	i	i	i	i	i
COC(=O)CC1C(=O)NCCN1C(=O)c1ccc(Cl)cc1 (configuration not stated)	i	i	i	i	i
O=c1n(Cc2ccccc2Cl)nc2n1-c1ccccc1SC2	i	i	i	i	i
Cc1nnsc1C(=O)N/N=C/c1ccc2ccccc2c1O	83.7	i	i	i	74.8
Cc1ccc(C(=O)N2CCOCC2)cc1[N+](=O)[O-]	i	i	i	i	i
CN(C)S(=O)(=O)c1cc(NC(=O)CN2CCc3ccccc32)ccc1Cl	45.1	i	i	i	45.2
CC1Sc2ccc(S(=O)(=O)N3CCC(C(=O)Nc4ccc(Cl)cc4)CC3)cc2NC1=O (configuration not stated)	i	i	i	i	i
COc1ccc(C(=O)Nc2nnc(CC(=O)N/N=C/c3ccc(O)cc3O)s2)cc1	i	?	43.4	i	i
